Data as given in PMC7862700, “An all-to-all approach to the identification of sequence-specific readers for epigenetic DNA modifications on cytosine”.

Tests used:
Test in all cases: DAPPL (digital affinity profiling via proximity ligation, sequencing); 10 mM Tris-HCl pH 7.5, 50 mM NaCl, 1 mM DTT, 4% glycerol, room temperature, 30 min; GST-TFs on glutathione beads, 16-mer random dsDNA library, 0.1% formaldehyde crosslink after washing; high values mean tight binding
Conditions in all cases: protein: recombinant; tags: N-terminal GST; dsDNA, one strand shown
FLI1 = molecular target: T1, FLI1 (Homo sapiens, UniProt Q01543 1-452)
T1 sequence: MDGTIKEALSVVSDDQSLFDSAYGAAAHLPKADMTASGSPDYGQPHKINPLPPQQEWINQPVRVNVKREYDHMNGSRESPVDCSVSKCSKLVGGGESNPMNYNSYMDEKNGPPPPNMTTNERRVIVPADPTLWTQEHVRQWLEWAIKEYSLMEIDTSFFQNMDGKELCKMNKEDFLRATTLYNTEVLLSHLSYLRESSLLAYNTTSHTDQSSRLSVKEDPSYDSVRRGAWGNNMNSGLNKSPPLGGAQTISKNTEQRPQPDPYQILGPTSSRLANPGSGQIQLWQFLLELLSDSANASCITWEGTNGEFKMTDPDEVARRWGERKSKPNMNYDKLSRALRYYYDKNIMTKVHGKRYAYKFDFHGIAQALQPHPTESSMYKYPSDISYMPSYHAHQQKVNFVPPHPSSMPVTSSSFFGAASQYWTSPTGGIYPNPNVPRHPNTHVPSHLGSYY
In short: (§1)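 Human transcription factors carrying a GST fusion were produced in yeast, bound to glutathione beads, tagged with DNA barcodes and pooled together with a tag-only sample. Each pool was held with 200 nmole of a random double-stranded 16-mer DNA library in Tris/NaCl/DTT/glycerol buffer for 30 min at room temperature, then washed, crosslinked in 0.1% formaldehyde, proximity-ligated with BsaI/T4 ligase (1 h, 37 °C), PCR-amplified and sequenced on an Illumina NextSeq500. Binding signal is the read frequency of each hexamer for a given factor divided by its frequency in the tag-only sample.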

GABPA = molecular target: T2, GABPA (Homo sapiens, UniProt Q06546 1-454)
T2 sequence: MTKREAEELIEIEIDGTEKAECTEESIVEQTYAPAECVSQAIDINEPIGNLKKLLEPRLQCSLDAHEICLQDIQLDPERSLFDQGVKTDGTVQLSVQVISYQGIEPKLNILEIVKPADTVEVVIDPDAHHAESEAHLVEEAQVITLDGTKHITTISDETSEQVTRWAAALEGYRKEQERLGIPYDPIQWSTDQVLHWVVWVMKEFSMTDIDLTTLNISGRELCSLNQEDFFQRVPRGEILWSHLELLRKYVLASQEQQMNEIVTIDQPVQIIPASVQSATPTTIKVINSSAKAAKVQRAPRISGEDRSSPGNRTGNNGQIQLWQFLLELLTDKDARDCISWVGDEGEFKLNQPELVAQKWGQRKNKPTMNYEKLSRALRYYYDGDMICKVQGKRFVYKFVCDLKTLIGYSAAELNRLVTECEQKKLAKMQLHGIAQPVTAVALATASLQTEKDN
In short: as §1

SPI1 = SPI1 (Homo sapiens, UniProt P17947 1-270)
In short: as §1

SPIB = SPIB (Homo sapiens, UniProt Q01892 1-262)
Chain of SPIB (Q01892 whole entry): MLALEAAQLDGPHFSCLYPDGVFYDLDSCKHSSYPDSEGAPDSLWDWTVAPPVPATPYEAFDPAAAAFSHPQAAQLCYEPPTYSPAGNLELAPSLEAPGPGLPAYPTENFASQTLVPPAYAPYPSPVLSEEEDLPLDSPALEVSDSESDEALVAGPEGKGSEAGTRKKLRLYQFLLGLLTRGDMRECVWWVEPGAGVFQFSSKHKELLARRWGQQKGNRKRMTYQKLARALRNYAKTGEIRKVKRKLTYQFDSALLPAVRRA
In short: as §1

FEV = molecular target: T3, FEV (Homo sapiens, UniProt Q99581 1-238)
T3 sequence: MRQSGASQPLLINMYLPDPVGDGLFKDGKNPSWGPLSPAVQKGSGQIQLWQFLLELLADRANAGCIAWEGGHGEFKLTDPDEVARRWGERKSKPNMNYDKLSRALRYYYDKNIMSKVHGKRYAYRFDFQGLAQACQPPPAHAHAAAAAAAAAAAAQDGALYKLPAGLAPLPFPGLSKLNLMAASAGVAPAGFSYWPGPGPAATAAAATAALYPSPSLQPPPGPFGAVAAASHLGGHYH
In short: as §1

SPIC = molecular target: T4, SPIC (Homo sapiens, UniProt Q8N5J4 1-248)
T4 sequence: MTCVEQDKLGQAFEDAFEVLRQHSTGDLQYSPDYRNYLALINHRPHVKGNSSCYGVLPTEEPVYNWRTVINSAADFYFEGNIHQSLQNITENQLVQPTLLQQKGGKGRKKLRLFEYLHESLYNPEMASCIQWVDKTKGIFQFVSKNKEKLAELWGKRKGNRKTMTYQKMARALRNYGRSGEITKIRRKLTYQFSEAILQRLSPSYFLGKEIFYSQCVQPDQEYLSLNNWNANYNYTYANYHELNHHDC
In short: as §1

ELK4 = molecular target: T5, ELK4 (Homo sapiens, UniProt P28324-2 1-405)
T5 sequence: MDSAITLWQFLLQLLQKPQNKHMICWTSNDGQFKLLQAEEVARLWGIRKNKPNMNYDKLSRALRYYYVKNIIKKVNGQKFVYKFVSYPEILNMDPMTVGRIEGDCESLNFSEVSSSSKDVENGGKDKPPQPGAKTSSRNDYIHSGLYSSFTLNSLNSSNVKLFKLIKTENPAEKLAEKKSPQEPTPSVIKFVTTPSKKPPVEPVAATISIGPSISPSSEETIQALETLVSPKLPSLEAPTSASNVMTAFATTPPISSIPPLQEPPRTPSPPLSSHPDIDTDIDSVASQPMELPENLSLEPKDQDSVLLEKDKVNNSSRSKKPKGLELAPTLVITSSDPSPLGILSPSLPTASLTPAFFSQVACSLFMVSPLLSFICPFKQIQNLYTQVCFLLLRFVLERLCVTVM
In short: as §1

ETV2 = molecular target: T6, ETV2 (Homo sapiens, UniProt O00321 1-342)
T6 sequence: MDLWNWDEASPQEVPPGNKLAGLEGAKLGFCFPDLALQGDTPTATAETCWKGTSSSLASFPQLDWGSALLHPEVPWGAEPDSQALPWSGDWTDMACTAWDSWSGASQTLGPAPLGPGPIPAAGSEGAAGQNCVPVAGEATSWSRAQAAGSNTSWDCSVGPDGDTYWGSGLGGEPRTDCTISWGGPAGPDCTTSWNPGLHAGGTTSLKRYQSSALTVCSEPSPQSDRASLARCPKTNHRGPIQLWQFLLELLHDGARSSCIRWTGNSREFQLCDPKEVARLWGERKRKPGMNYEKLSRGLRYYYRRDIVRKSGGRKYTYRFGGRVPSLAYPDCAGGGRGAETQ
In short: as §1

ELF3 = molecular target: T7, ELF3 (Homo sapiens, UniProt P78545 1-371)
T7 sequence: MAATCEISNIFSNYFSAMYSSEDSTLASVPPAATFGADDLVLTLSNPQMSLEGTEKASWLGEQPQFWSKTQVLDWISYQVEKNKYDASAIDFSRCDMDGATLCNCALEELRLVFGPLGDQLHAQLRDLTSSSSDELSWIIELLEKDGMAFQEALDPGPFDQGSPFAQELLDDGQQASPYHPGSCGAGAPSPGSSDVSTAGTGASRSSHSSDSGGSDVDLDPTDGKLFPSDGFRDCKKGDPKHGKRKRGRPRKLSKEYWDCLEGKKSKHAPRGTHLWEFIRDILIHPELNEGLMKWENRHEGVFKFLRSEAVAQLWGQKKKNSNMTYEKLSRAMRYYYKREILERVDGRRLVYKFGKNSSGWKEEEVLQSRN
In short: as §1

ETV1 = ETV1 (Homo sapiens, UniProt P50549 1-477)
Chain of ETV1 (P50549 whole entry): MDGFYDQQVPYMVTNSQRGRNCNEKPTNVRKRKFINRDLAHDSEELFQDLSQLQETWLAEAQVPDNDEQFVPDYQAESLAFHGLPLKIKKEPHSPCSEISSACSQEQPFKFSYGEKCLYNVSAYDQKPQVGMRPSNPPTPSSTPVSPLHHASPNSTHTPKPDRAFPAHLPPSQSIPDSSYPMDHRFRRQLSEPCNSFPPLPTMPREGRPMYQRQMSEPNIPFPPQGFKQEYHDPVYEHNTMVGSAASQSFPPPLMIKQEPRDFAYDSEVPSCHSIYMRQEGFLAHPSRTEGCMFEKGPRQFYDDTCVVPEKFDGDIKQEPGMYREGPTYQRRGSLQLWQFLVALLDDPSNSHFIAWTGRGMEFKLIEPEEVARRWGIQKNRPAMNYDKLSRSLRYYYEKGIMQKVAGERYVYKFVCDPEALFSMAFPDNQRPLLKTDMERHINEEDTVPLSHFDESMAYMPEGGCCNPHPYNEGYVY
In short: as §1

ERF = molecular target: T8, ERF (Homo sapiens, UniProt P50548 1-548)
T8 sequence: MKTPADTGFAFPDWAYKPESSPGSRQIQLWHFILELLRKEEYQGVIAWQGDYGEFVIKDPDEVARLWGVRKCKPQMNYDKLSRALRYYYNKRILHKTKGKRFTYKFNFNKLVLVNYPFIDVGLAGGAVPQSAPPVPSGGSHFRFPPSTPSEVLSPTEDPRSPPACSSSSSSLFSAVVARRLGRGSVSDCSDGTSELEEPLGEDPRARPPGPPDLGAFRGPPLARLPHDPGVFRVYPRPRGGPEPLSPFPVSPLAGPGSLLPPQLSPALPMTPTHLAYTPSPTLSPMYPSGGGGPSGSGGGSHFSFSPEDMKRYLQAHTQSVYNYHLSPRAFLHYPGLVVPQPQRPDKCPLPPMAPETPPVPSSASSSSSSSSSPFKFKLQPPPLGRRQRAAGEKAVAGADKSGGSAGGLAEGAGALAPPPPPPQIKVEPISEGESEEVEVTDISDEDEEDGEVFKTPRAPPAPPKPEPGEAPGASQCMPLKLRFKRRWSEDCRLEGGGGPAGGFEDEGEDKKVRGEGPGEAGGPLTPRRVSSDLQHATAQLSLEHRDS
In short: as §1

ETV3L = molecular target: T9, ETV3L (Homo sapiens, UniProt Q6ZN32 1-361)
T9 sequence: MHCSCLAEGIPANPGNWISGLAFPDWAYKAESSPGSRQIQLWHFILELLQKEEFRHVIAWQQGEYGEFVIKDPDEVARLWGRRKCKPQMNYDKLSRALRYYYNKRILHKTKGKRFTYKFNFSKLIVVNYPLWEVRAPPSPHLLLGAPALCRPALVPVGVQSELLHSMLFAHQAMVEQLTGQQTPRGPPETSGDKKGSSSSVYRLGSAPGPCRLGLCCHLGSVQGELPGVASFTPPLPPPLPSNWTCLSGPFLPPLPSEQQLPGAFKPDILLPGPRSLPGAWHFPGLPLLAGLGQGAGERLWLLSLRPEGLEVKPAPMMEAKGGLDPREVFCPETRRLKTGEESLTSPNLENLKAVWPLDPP
In short: as §1

ETS2 = molecular target: T10, ETS2 (Homo sapiens, UniProt P15036 1-469)
T10 sequence: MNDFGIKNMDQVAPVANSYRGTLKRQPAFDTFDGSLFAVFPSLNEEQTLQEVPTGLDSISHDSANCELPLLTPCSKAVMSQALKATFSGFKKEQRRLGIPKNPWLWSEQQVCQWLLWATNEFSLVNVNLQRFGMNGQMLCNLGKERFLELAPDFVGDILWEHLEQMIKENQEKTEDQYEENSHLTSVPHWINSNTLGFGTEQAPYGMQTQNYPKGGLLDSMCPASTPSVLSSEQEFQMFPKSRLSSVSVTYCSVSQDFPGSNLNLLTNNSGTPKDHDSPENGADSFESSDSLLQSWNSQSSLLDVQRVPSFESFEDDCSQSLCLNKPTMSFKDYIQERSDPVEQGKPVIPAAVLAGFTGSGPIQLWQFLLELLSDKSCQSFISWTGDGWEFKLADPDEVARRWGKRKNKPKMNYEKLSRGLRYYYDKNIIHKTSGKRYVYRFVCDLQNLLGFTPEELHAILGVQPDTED
In short: as §1

SPDEF = molecular target: T11, SPDEF (Homo sapiens, UniProt O95238 1-335)
T11 sequence: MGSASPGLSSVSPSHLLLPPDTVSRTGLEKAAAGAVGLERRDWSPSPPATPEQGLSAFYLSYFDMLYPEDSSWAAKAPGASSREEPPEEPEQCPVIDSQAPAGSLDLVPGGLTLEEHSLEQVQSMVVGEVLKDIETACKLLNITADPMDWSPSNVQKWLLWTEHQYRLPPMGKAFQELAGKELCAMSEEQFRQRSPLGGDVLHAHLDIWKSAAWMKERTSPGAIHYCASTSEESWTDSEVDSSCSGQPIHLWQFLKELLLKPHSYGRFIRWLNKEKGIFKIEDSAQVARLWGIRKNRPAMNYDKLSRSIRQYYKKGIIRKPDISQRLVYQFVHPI
In short: as §1

ETV7 = molecular target: T12, ETV7 (Homo sapiens, UniProt Q9Y603 1-341)
T12 sequence: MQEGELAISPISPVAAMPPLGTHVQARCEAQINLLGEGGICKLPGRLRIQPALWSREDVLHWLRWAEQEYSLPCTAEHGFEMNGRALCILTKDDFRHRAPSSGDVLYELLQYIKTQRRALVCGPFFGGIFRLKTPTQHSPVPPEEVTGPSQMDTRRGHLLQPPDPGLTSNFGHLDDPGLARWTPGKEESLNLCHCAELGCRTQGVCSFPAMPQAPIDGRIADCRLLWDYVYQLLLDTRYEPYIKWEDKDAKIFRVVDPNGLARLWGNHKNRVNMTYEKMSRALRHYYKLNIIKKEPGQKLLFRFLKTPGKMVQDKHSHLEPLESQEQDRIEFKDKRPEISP
In short: as §1

ELF5 = molecular target: T13, ELF5 (Homo sapiens, UniProt Q9UKW6-2 1-255)
T13 sequence: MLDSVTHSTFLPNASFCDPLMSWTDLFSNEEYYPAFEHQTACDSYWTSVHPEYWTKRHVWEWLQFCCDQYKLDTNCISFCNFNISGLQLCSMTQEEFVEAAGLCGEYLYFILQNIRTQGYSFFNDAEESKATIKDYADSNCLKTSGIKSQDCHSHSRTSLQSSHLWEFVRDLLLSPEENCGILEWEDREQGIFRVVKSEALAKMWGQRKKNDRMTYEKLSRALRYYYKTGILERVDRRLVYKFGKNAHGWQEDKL
In short: as §1

ATGCGT
binding signal (FLI1): 1.06 fold enrichment (6-mer frequency, TF over GST control)
binding signal (GABPA): 1.07 fold enrichment (6-mer frequency, TF over GST control)
binding signal (SPI1): 1.03 fold enrichment (6-mer frequency, TF over GST control)
binding signal (SPIB): 1.03 fold enrichment (6-mer frequency, TF over GST control)
binding signal (FEV): 1.01 fold enrichment (6-mer frequency, TF over GST control)
binding signal (SPIC): 1.07 fold enrichment (6-mer frequency, TF over GST control)
binding signal (ELK4): 1.15 fold enrichment (6-mer frequency, TF over GST control)
binding signal (ETV2): 1.18 fold enrichment (6-mer frequency, TF over GST control)
binding signal (ELF3): 1.07 fold enrichment (6-mer frequency, TF over GST control)
binding signal (ETV1): 1.02 fold enrichment (6-mer frequency, TF over GST control)
binding signal (ERF): 1.01 fold enrichment (6-mer frequency, TF over GST control)
binding signal (ETV3L): 1.1 fold enrichment (6-mer frequency, TF over GST control)
binding signal (ETS2): 1.02 fold enrichment (6-mer frequency, TF over GST control)
binding signal (SPDEF): 1.07 fold enrichment (6-mer frequency, TF over GST control)
binding signal (ETV7): 1.16 fold enrichment (6-mer frequency, TF over GST control)
binding signal (ELF5): 1.03 fold enrichment (6-mer frequency, TF over GST control)
